Reference: ChEMBL document CHEMBL4513216, “Probing the Open Global Health Chemical Diversity Library for Multistage-Active Starting Points for Next-Generation Antimalarials” (ACS Infect Dis, 2020)
The campaign covered roughly 69,000 compounds. About 8,600 (12%) showed an effect of 50% or more. Only a selection was taken, and strong results are over-represented in it overall.

These molecules were tested on Plasmodium berghei (assay: Screen against P. berghei liver stage (PbLuc), transformed with Luciferase, at 10uM). Conditions: tested at 10 uM.
Assay type: functional, HepG2

Compared with `Cc1noc(C)c1CNCC1Cn2nncc2CO1` (stereo unspecified), `Cc1nn(C)cc1CN1C[C@H]2CC[C@@H](C1)N(Cc1c(C)noc1C)C2=O` is lower in INHIBITION: 40.3% for the first, -4.4% for the second.

First: Cc1nc(N2CCCC2)nc2c1CN(C(=O)NC(C)C)CC2
Second: Cc1ccc2nc(NCCCN3CCCCCC3=O)n(C)c(=O)c2c1
The INHIBITION of the first is lower: -9.74% for the first, 8.97% for the second.

Compared with `CC(C)[C@@H]1CN(CCOc2ccc(Cl)cc2)C[C@H]1NS(C)(=O)=O`, `CC(C)[C@@H]1CN(CCCOc2ccc(F)cc2)C[C@H]1NS(C)(=O)=O` is higher in INHIBITION: 14.6% for the first, 54.5% for the second.

First: CCc1ccccc1OCCN1CCC(NS(C)(=O)=O)CC1
Second: CCc1ccccc1OCCN1C[C@@H](NS(C)(=O)=O)[C@H](C(C)C)C1
The INHIBITION of the first is lower: 43.1% for the first, 57.3% for the second.

First: CS(=O)(=O)N[C@H]1CN(CCOCc2ccccc2)C[C@@H]1C1CC1
Second: CC(C)[C@@H]1CN(Cc2c[nH]nc2-c2ccc(F)cc2)C[C@H]1NS(C)(=O)=O
The INHIBITION of the first is higher: 15% for the first, -5.22% for the second.

Compared with `CCOc1ccc(Cl)c(C(=O)N2CCN(C(=O)OC)CC2)n1`, `O=C(c1cc(-n2cnnn2)ccc1Cl)N1CCN(c2ccccc2)CC1` is higher in INHIBITION: -6.44% for the first, 10.1% for the second.

Compared with `Cc1cc(C2CCCN2S(=O)(=O)c2cnn(C)c2)on1` (stereo unspecified), `CN(C)c1ncc(I)c(C2CCCN2C)n1` (stereo unspecified) is lower in INHIBITION: -9.8% for the first, -54.1% for the second.

First: Cc1ccc(CNC(=O)NCc2ccco2)s1
Second: O=C(NCc1ccccn1)Nc1cc(C(F)(F)F)c[nH]c1=O
The INHIBITION of the first is lower: 10.7% for the first, 57.2% for the second.

Compared with `CS(=O)(=O)NCC1CCCCN1C(=O)c1csc(-c2ccsc2)n1` (stereo unspecified), `CS(=O)(=O)NCC1CCCCN1C(=O)c1ccsc1` (stereo unspecified) is higher in INHIBITION: -89.3% for the first, 59.5% for the second.

Going from `CS(=O)(=O)NCC1CCCCN1C(=O)c1ccc(Br)s1` (stereo unspecified) to `Cc1nc(C)n(CC2CCCN2CC(=O)Nc2ccncc2)n1` (stereo unspecified), the INHIBITION rises from -50.5% to 25.4%.

Going from `Cc1ccc2nc(NCCN3CCOCC3)n(C)c(=O)c2c1` to `CCN1CCN(CCNc2nc3ccc(C)cc3c(=O)n2C)CC1`, the INHIBITION rises from -22.4% to 71.7%.

Compared with `COCCN1CCO[C@@H]2CN(C(=O)Cc3cccc(F)c3)CC[C@@H]2C1`, `O=C(c1ccc(Cl)cc1)N1CCn2c(nn(-c3cccc(Cl)c3)c2=O)C1` is higher in INHIBITION: 10.5% for the first, 54% for the second.

Compared with `O=C(c1ccc(Cl)cc1)N1CCn2c(nn(-c3ccncc3)c2=O)C1`, `O=C(c1ccc(Cl)cc1)N1CCn2c(nn(-c3ccc(Cl)cc3)c2=O)C1` is lower in INHIBITION: 49.9% for the first, 35% for the second.

Going from `Cn1nccc1CNC(=O)Nc1cc(C(F)(F)F)c[nH]c1=O` to `Cn1nccc1C(=O)Nc1cc(C(F)(F)F)c[nH]c1=O`, the INHIBITION falls from 55.1% to 17.68%.

Going from `O=C(NCCNc1ccccn1)Nc1cc(C(F)(F)F)c[nH]c1=O` to `O=C(NCCc1ccccn1)Nc1cc(C(F)(F)F)c[nH]c1=O`, the INHIBITION falls from 7.4% to 1.62%.

For `O=C(NCc1ccncc1)Nc1cc(C(F)(F)F)c[nH]c1=O`, the INHIBITION was 11.083%.
